Out of some 350,000 compounds screened, about 2,400 (0.69%) were called active. This excerpt belongs to a sample that is enriched for actives. Unmarked numbers belong to inactive results. No stated cut-off is given here; in the data, active means inhibition above about 41%; inconclusive means no clear call, values can overlap the other calls; inactive means below that.
Test: blockers of LMP1-induced NF-kB reporter signal – cell-based, luminescence, single point, primary screen (AID 504558);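 further: 0% = neutral control wells and 100% = reference inhibitor control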
Settings: LMP1-induced NF-kappaB luciferase reporter cells, at 12.5 µM, active compounds read high

Row | SMILES | inhibition
1 | CC(=O)OC1C2(CC3N4C(=O)C5(CO)SSC4(CC31O)C(=O)N5C)OC(C)C(C)(C)C2=O (stereo not given) | 86.8% (active)
2 | CCCC[N+]1(C)C2CC(OC(=O)C(CO)c3ccccc3)CC1C1OC12 (stereo not given) | -0.864%
3 | O=C1C2(Cl)C3(Cl)C4(Cl)C(Cl)(Cl)C5(Cl)C3(Cl)C1(Cl)C5(Cl)C24Cl (stereo not given) | 6.24%
4 | CN(C)CCN(CC1CCCN(Cc2ccccc2F)C1)C(=O)Cc1ccc(F)c(F)c1 (stereo not given) | -8.27%
5 | CN(C)C(=O)Oc1ccc(NC(=O)N2CCOCC2)cc1 | 3.17%
6 | COc1ccc2c(c1)[C@]13CCCCC1C(C2)N(C)CC3 (stereo not given in full) | -1.94%
7 | C[C@]12CC[C@H](O)C[C@H]1CC[C@@H]1C2CC[C@]2(C)[C@@H](C3=CC(=O)OC3)[C@@H](O)C[C@]12O (stereo not given in full) | 37%
8 | O=C(NCC1=C(c2ccc3ccccc3c2)C[C@@H]2CC[C@H]1N2Cc1ccco1)c1cccs1 | 1.8%
9 | O=C(c1ccccc1)C(O)(CN1CCCCC1)c1ccccc1 (stereo not given) | 10.5%
10 | c1cc2c(cc1[C@H]1OC[C@H]3[C@@H]1CO[C@@H]3c1ccc3c(c1)OCO3)OCO2 | -19.4%
11 | CN1CCN(Cc2ccc(OC(F)(F)F)cc2)CC1 | -6.99%
12 | CCC/C(=N\O)c1c[nH]c2ccccc12 | -1.7%
13 | CC=C(C)C(=O)OC1CCN2CC=C(COC(=O)C(O)(C(C)OC)C(C)(C)O)C12 (stereo not given) | -5.68%
14 | COc1cccc(-c2nc3ccc(N4CCN(C)CC4)cc3[nH]2)c1 | 55.9% (active)
15 | CC(C)c1c(CN(C)C(C)Cc2ccccc2)n(C)n(-c2ccccc2)c1=O (stereo not given) | 46.3% (active)
16 | CCOc1ccc(-c2cc(C)[n+](CCN(CC)CC)c(-c3ccc(OCC)cc3)c2)cc1 | 34.1%
17 | COC1C(O)C(C)OC(OC2CCC3(C=O)C(CCC4C3CCC3(C)C(C5=CC(=O)OC5)CCC43O)C2)C1O (stereo not given) | 89.7% (active)
18 | CCOC(=O)CC(SP1(=S)OCC2(CCCCO2)C(C2CCCCO2)O1)C(=O)OCC (stereo not given) | -9.32%
19 | Clc1cccc(Cl)c1Cl | -0.913%
20 | CCC(C)(O)C(=O)OC1C(=O)OC2CC3C(C)=CC(=O)C(O)C3(C)C3C4(O)OCC23C1C(C)C4O (stereo not given) | 93.7% (active)
21 | CCC(=O)OC(Cc1ccccc1)(c1ccccc1)C(C)CN(C)C (stereo not given) | 0.604%
22 | CCN1C(=O)C(=Cc2c(C)n(CC(=O)NCC3CCCO3)c3ccccc23)C(=O)N(CC)C1=S (stereo not given) | 0.11%
23 | CN1CCN(c2cc(N3CCNCC3)ccc2[N+](=O)[O-])CC1 | -3.51%
24 | NCCc1c[nH]c2ccc(O)cc12 | 0.174%
25 | Cc1ccc(-c2nn(CCC#N)cc2C(=O)O)cc1C | -6.4%

Reference: PubChem BioAssay AID504558 (Broad Institute, 2011)
